Where “and” joins values, the source holds several entries; their conditions need not be identical. Identical values can stand only once. In all, about 5,500 compounds went through this assay and about 2,000 (36%) were called active. Roughly 18% stayed inconclusive and do not appear here. Rule as the data show it: active = normalized growth mostly below about 0.91 (no sharp cut-off); inconclusive = no clear call, values can overlap the other calls; inactive = mostly above about 0.92. The list shows a part of the results.
Assay: chemical genetic growth profiling, strain panel (AID 1159580);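 also: tested at 20 µM; growth read once vehicle control cultures reached saturation at 30 °C; 1 = growth at the plate median or of vehicle wells; lower values mean less growth of the strain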
Conditions: S. cerevisiae deletion strains, growth OD

Measured: normalized growth

CC1=C(C(C)O)C2=NC1C=c1[nH]c(c(C)c1C(C)O)=Cc1[nH]c(c(CCC(=O)O)c1C)C=c1[nH]c(c(C)c1CCC(=O)O)=C2 (configuration not stated)
inactive: locus YAL013W, strain DEP1, stronger effect = lower value 0.937 | locus YAL021C, strain ccr4, stronger effect = lower value 0.982 | locus YAL026C, strain drs2, stronger effect = lower value 0.988 | locus YAL030W, strain snc1, stronger effect = lower value 0.995 | locus YBL061C, strain skt5, stronger effect = lower value 0.986 | locus YBR009C, strain hhf1, stronger effect = lower value 0.986 | locus YBR021W, strain FUR4, stronger effect = lower value 0.998 | locus YBR023C, strain chs3, stronger effect = lower value 0.986 | locus YBR171W, strain sec66, stronger effect = lower value 0.994 | locus YBR229C, strain ROT2, stronger effect = lower value 1 | locus YBR231C, strain swc5, stronger effect = lower value 0.988 | locus YBR279W, strain paf1, stronger effect = lower value 1.01 | locus YCL011C, strain gbp2, stronger effect = lower value 0.994 | locus YCL016C, strain dcc1, stronger effect = lower value 0.986 | locus YCL029C, strain bik1, stronger effect = lower value 1.02 | locus YCL061C, strain MRC1, stronger effect = lower value 0.989 | locus YCL069W, strain vba3, stronger effect = lower value 0.99 | locus YCR088W, strain abp1, stronger effect = lower value 0.985 | locus YDL005C, strain med2, stronger effect = lower value 0.995 | locus YDL035C, strain GPR1, stronger effect = lower value 0.976 | locus YDL040C, strain nat1, stronger effect = lower value 0.998 | locus YDL074C, strain BRE1, stronger effect = lower value 0.956 | locus YDL101C, strain DUN1, stronger effect = lower value 0.999 | locus YDL185W, strain tfp1, stronger effect = lower value 1 | locus YDL192W, strain arf1, stronger effect = lower value 0.989 | locus YDR001C, strain nth1, stronger effect = lower value 1 | locus YDR069C, strain doa4, stronger effect = lower value 0.999 | locus YDR101C, strain arx1, stronger effect = lower value 1.01 | locus YDR137W, strain rgp1, stronger effect = lower value 1.04 | locus YDR150W, strain NUM1, stronger effect = lower value 0.997 | locus YDR159W, strain sac3, stronger effect = lower value 0.946 | locus YDR162C, strain NBP2, stronger effect = lower value 0.897 | locus YDR195W, strain ref2 0.935 | locus YDR297W, strain sur2, stronger effect = lower value 0.986 | locus YDR318W, strain mcm21, stronger effect = lower value 1.01 | locus YDR334W, strain swr1, stronger effect = lower value 0.993 | locus YDR335W, strain msn5, stronger effect = lower value 1 | locus YDR388W, stronger effect = lower value 1.02 | locus YDR392W, strain spt3, stronger effect = lower value 0.839 | locus YDR502C, strain sam2, stronger effect = lower value 0.977 | locus YEL003W, strain gim4, stronger effect = lower value 0.977 | locus YEL037C, strain rad23, stronger effect = lower value 1 | locus YEL061C, strain CIN8 (second series), stronger effect = lower value 0.996 | locus YEL061C, strain CIN8, stronger effect = lower value 0.995 | locus YER015W, strain faa2, stronger effect = lower value 1.01 | locus YER016W, strain bim1, stronger effect = lower value 0.989 | locus YER110C, stronger effect = lower value 1.03 | locus YER111C, strain swi4, stronger effect = lower value 0.986 | locus YER155C, strain BEM2 (second series), stronger effect = lower value 0.998 | locus YER155C, strain BEM2, stronger effect = lower value 0.995 | locus YER167W, strain BCK2, stronger effect = lower value 0.96 | locus YFR010W, strain ubp6, stronger effect = lower value 0.999 | locus YGL078C, strain dbp3, stronger effect = lower value 1.03 | locus YGL086W, strain mad1, stronger effect = lower value 0.968 | locus YGL167C, strain pmr1, stronger effect = lower value 0.995 | locus YGL173C, strain kem1, stronger effect = lower value 0.983 | locus YGL227W, strain vid30, stronger effect = lower value 0.993 | locus YGL240W, strain doc1, stronger effect = lower value 0.945 | locus YGL248W, strain PDE1, stronger effect = lower value 1.01 | locus YGL253W, strain hxk2, stronger effect = lower value 1 | locus YGR078C, strain PAC10, stronger effect = lower value 0.984 | locus YGR135W, strain pre9, stronger effect = lower value 0.973 | locus YGR252W, strain gcn5, stronger effect = lower value 1 | locus YHR013C, strain ard1, stronger effect = lower value 0.931 | locus YHR027C, strain rpn1, stronger effect = lower value 1 | locus YHR030C, strain SLT2, stronger effect = lower value 1.01 and 1.06 | locus YHR079C, strain IRE1 (second series), stronger effect = lower value 1.01 | locus YHR079C, strain IRE1, stronger effect = lower value 1.05 | locus YHR094C, strain hxt1, stronger effect = lower value 1.02 | locus YHR129C, strain ARP1, stronger effect = lower value 1 | locus YHR142W, strain chs7, stronger effect = lower value 1.01 | locus YHR200W, strain rpn10, stronger effect = lower value 0.986 | locus YIL066C, strain RNR3, stronger effect = lower value 0.98 | locus YIL073C, strain SPO22, stronger effect = lower value 1.12 | locus YIL125W, strain kgd1, stronger effect = lower value 1.02 | locus YIR030C, strain dcg1, stronger effect = lower value 1.01 | locus YJL092W, strain hpr5, stronger effect = lower value 0.992 | locus YJL095W, strain BCK1 (second series), stronger effect = lower value 0.994 | locus YJL095W, strain BCK1, stronger effect = lower value 0.982 and 1.06 | locus YJL115W, strain asf1, stronger effect = lower value 0.977 | locus YJL129C, strain trk1, stronger effect = lower value 0.949 | locus YJL134W, strain LCB3, stronger effect = lower value 1 | locus YJL154C, strain vps35, stronger effect = lower value 0.995 | locus YJL164C, strain tpk1, stronger effect = lower value 0.986 | locus YJL166W, strain qcr8, stronger effect = lower value 0.966 | locus YJL168C, strain set2, stronger effect = lower value 1 | locus YJL187C, strain SWE1 (second series), stronger effect = lower value 1

— PubChem BioAssay AID1159580 (chemical genetic matrix, 2015)
